# From PubChem BioAssay AID602360 (National Center for Advancing Translational Sciences (NCATS), 2012)
# Records with an inconclusive call do not appear. Unmarked numbers belong to inactive results. Calls of active or inactive are those of the source. The call rests on the fitted dose curve; in most records, active means well fitted curve in the direction sought with a large enough effect; inconclusive means small, poorly fitted or top-dose-only effect, or another doubt; inactive means no such curve, though single readings can be large or run the other way.
# Target: Holo-[acyl-carrier-protein] synthase (Bacillus subtilis (strain 168)) (UniProt P96618)
# Assay: qHTS Assay for Inhibitors of Bacillus subtilis AcpS phosphopantetheinyl transferase (PPTase): SAR
# Conditions: purified B. subtilis AcpS enzyme; Potency: PPTase activity; series mostly up to 57.1 µM; activity change, negative = inhibition: at the top concentration
# Excerpt: The covalent attachment of a phosphopantetheinyl (4'-PP) arm to a variety of synthases and other proteins is a key posttranslational protein modification. The 4'-PP is installed on the proteins post-translationally from coenzyme A (CoA) on a conserved serine residue by action of phosphopantetheinyl transferase (PPTase) enzymes. Phosphopantetheinylation is essential for synthase activity, and removal of the PPTase gene precludes natural product synthesis in microorganisms, or in the case of fatty acid biosynthesis, renders the organism unviable. PPTase enzymes belong to a distinct structural superfamily. Within bacteria, these enzymes are grouped into two classes based upon primary structure, the AcpS-Type and Sfp-Type PPTases.
# Sfp-type PPTases, corresponding to an activator of surfactin production in Bacillus subtilis, are responsible for modifying type I polyketide and nonribosomal peptide synthases of prokaryotes. Sfp-type PPTases are responsible for the activation of a variety of pathogen-associated virulence factors. Among these compounds are toxins such as mycolactone from Mycobacterium ulcerans, siderophores such as vibriobactin from Vibrio cholerae or mycobactin from Mycobacterium tuberculosis, as well as the mycolic acids which form the waxy cell wall of Mycobacteria. The biosyntheses of these natural products are considered attractive targets for drug design.
# In search of small molecule Sfp-PPTase inhibitors, a fluorescence quenching assay was developed for detection of Bacillus subtilis Sfp-PPTase enzymatic activity in a miniaturized high-throughput format. The consensus ybbr acceptor peptide […] was N-terminally labeled with Black Hole Quencher-2 (BHQ-2) and used in combination with rhodamine-labeled coenzyme A as a co-substrate.
# This project seeks to identify Sfp-PPTase inhibitors. This assay sought to determine the activity of these compounds with holo-acyl carrier protein synthase (AcpS) from E. coli, the canonical representative of the AcpS-PPTase subgrouping (vide supra). The evaluation utilized the qHTS assay format, with the only change being direct substitution of the enzyme.
# NIH Chemical Genomics Center [NCGC]
# NIH Molecular Libraries Probe Centers Network [MLPCN]
# Assay Submitter (PI): Michale Burkart, University of California, San Diego
# The assay was performed in a buffer consisting of 50mM HEPES-Na pH 7.6, 10mM MgCl2, 0.01% Nonidet P-40, and 0.01% BSA. Reagents (3 uL) were dispensed into a 1536-well black solid bottom plate (100 nM AcpS PPTase incolumns 1, 2, 5 through 48; buffer sans enzyme in columns 3 &4). DMSO solution of test articles (23 nL) were transferred via Kalypsys pintool equipped with 1,536-pin array. Following a room temperature incubation (15 min), enzyme reactions were initiated by the addition of substrate (1 uL , final concentration in the plte for rhodamine-CoA and BHQ-2-YbbR 5 uM and 12.5 uM, respectively). The plate was then centrifuged (15 s, 1000 rpm), and the fluorescence intensity recorded on a ViewLux High-throughput CCD imager (Perkin-Elmer, 525 nm excitation and 598 nm emission). The plate was then incubated at room temperature (30 min), after which a second read on the ViewLux was recorded. The fluorescence intensity difference over the 30-minute period was used to calculate the respective reaction rate for each well.
SMILES,"activity change, negative = inhibition [%]",Potency
COc1cccc(NC(=S)N2CCN(c3cc(Cl)cc(Cl)c3)CC2)n1,8.03,–
Cc1ccnc(NC(=S)Nc2cccc(C(F)(F)F)c2)c1,-5.9,–
Cc1cc(C)nc(NC(=S)N2CCN(c3ccc([N+](=O)[O-])cc3Cl)CC2)c1,–,6.46 µM (active)
CC(Cc1ccccc1)C(=O)Nc1ccc(Cl)cc1C(=O)O (configuration not stated),-11.5,–
Cc1ccnc(NC(=S)N[C@@H]2CCN(c3cccc(C(F)(F)F)c3)C2)c1,-1.64,–
Cc1ccnc(N=C(N)N2CCN(c3cccc(C(F)(F)F)c3)CC2)c1,15.1,–
Cc1nc(CN(C)c2ncnc3ccc(-c4ccc5[nH]ncc5c4)cc23)cs1,55.2,–
Cc1ccnc(NC(=S)N2CCN(c3cc(C(F)(F)F)cc(C(F)(F)F)c3)CC2)c1,–,4.57 µM (active)
Cc1ccnc(NC(=S)N2CCCc3ccc(C(F)(F)F)cc32)c1,1.85,–
CSC(Cc1ccc(Cl)cc1)C(=O)Nc1ccc(Cl)cc1C(=O)O (configuration not stated),1.84,–
FC(F)(F)c1cc(N2CCN(C(=S)Nc3cc(Cl)ccn3)CC2)cc(C(F)(F)F)c1,10.1,–
Cc1cc(C)nc(NC(=S)N2CCN(c3ncccc3C#N)CC2)c1,-7.03,–
